From PubChem BioAssay AID1159580 (chemical genetic matrix, 2015)
Values joined by “and” are separate entries in the source; they are usually repeats but may differ in a detail not shown here. Equal entries are not always repeated. Out of some 5,500 compounds screened, about 2,000 (36%) were called active. About 18% were inconclusive and are not listed. No stated cut-off is given here; in the data, active means normalized growth mostly below about 0.91 (no sharp cut-off); inconclusive means no clear call, values can overlap the other calls; inactive means mostly above about 0.92. The list shows a part of the results.

Assay: chemical genetic growth profiling, strain panel (AID 1159580);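 further: tested at 20 µM; growth read once vehicle control cultures reached saturation at 30 °C; 1 = growth at the plate median or of vehicle wells; lower values mean less growth of the strain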
Conditions: S. cerevisiae deletion strains, growth OD

Measured: normalized growth

NCC(CC(=O)O)c1ccc(Cl)cc1 (configuration not stated)
inactive: locus YAL013W, strain DEP1, hits give low values 1.02 | locus YAL021C, strain ccr4, hits give low values 0.99 | locus YAL026C, strain drs2, hits give low values 0.997 | locus YAL030W, strain snc1, hits give low values 1 | locus YAL040C, strain CLN3, hits give low values 1.03 | locus YBL061C, strain skt5, hits give low values 1 | locus YBR009C, strain hhf1, hits give low values 0.968 | locus YBR021W, strain FUR4, hits give low values 1.04 | locus YBR023C, strain chs3, hits give low values 0.997 | locus YBR171W, strain sec66, hits give low values 1.01 | locus YBR229C, strain ROT2, hits give low values 1.01 | locus YBR231C, strain swc5, hits give low values 1.01 | locus YBR279W, strain paf1, hits give low values 0.994 | locus YCL011C, strain gbp2, hits give low values 0.992 | locus YCL016C, strain dcc1, hits give low values 0.976 | locus YCL029C, strain bik1, hits give low values 0.993 | locus YCL061C, strain MRC1 (second series), hits give low values 0.981 | locus YCL069W, strain vba3, hits give low values 0.994 | locus YCR088W, strain abp1, hits give low values 1 | locus YDL005C, strain med2, hits give low values 1 | locus YDL035C, strain GPR1, hits give low values 1.05 | locus YDL040C, strain nat1, hits give low values 0.995 | locus YDL074C, strain BRE1, hits give low values 1.03 | locus YDL101C, strain DUN1, hits give low values 1.01 | locus YDL185W, strain tfp1, hits give low values 0.993 | locus YDL192W, strain arf1, hits give low values 0.991 | locus YDR001C, strain nth1, hits give low values 0.995 | locus YDR069C, strain doa4, hits give low values 1.02 | locus YDR101C, strain arx1, hits give low values 0.979 | locus YDR137W, strain rgp1, hits give low values 0.98 | locus YDR150W, strain NUM1, hits give low values 1.01 | locus YDR159W, strain sac3, hits give low values 0.945 | locus YDR162C, strain NBP2, hits give low values 1.04 | locus YDR195W, strain ref2 0.995 | locus YDR297W, strain sur2, hits give low values 1.01 | locus YDR318W, strain mcm21, hits give low values 0.993 | locus YDR334W, strain swr1, hits give low values 1 | locus YDR335W, strain msn5, hits give low values 1 | locus YDR388W, hits give low values 0.99 | locus YDR392W, strain spt3, hits give low values 0.928 | locus YDR502C, strain sam2, hits give low values 0.991 | locus YEL003W, strain gim4, hits give low values 0.996 | locus YEL037C, strain rad23, hits give low values 0.998 | locus YEL061C, strain CIN8 (second series), hits give low values 1.01 | locus YEL061C, strain CIN8, hits give low values 1.01 | locus YER002W, strain NOP16, hits give low values 0.992 | locus YER015W, strain faa2, hits give low values 1 | locus YER016W, strain bim1, hits give low values 0.975 | locus YER110C, hits give low values 0.978 | locus YER111C, strain swi4, hits give low values 0.989 | locus YER155C, strain BEM2 (second series), hits give low values 1.02 | locus YER155C, strain BEM2, hits give low values 1.02 | locus YER167W, strain BCK2, hits give low values 1.02 | locus YFR010W, strain ubp6, hits give low values 1.01 | locus YGL078C, strain dbp3, hits give low values 0.984 | locus YGL086W, strain mad1, hits give low values 0.988 | locus YGL167C, strain pmr1, hits give low values 0.99 | locus YGL173C, strain kem1, hits give low values 1 | locus YGL227W, strain vid30, hits give low values 1 | locus YGL240W, strain doc1, hits give low values 1.03 | locus YGL248W, strain PDE1, hits give low values 1.02 | locus YGL253W, strain hxk2, hits give low values 0.966 | locus YGR078C, strain PAC10, hits give low values 1.01 | locus YGR135W, strain pre9, hits give low values 0.987 | locus YGR229C, strain SMI1, hits give low values 0.955 | locus YGR252W, strain gcn5, hits give low values 0.966 | locus YHR013C, strain ard1, hits give low values 0.982 | locus YHR027C, strain rpn1, hits give low values 0.98 | locus YHR030C, strain SLT2, hits give low values 1.01 and 1.05 | locus YHR079C, strain IRE1 (second series), hits give low values 0.984 | locus YHR079C, strain IRE1, hits give low values 1.06 | locus YHR094C, strain hxt1, hits give low values 0.985 | locus YHR129C, strain ARP1, hits give low values 1.01 | locus YHR142W, strain chs7, hits give low values 0.958 | locus YHR200W, strain rpn10, hits give low values 0.987 | locus YIL066C, strain RNR3, hits give low values 1.04 | locus YIL073C, strain SPO22, hits give low values 0.986 | locus YIL125W, strain kgd1, hits give low values 0.977 | locus YIR030C, strain dcg1, hits give low values 1 | locus YJL092W, strain hpr5, hits give low values 1.01 | locus YJL095W, strain BCK1 (second series), hits give low values 1 | locus YJL095W, strain BCK1, hits give low values 1.01 and 1.06 | locus YJL115W, strain asf1, hits give low values 1.02 | locus YJL129C, strain trk1, hits give low values 1 | locus YJL134W, strain LCB3, hits give low values 1.01 | locus YJL154C, strain vps35, hits give low values 0.991 | locus YJL164C, strain tpk1, hits give low values 0.975 | locus YJL166W, strain qcr8, hits give low values 1.01 | locus YJL168C, strain set2, hits give low values 0.994 | locus YJL187C, strain SWE1 (second series), hits give low values 1.01 | locus YJR043C, strain POL32, hits give low values 1.03 | locus YJR066W, strain TOR1, hits give low values 0.996
